Sampled rows, rich in hits. Any-hit rate of the full collection: about 1.9%.
IEC-6 tox: cytotoxicity in IEC-6 intestinal epithelial cells, primary screen, cytotoxicity control for KLF5 inhibitor project, cell-based, luminescence; hit rate 0.78% among 290,000; AID 1825, 2009; inhibition, % at 5 µM; IEC-6 cytotoxicity, luminescence viability;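 further: 0% = plate median of test compound wells and 100% = cytotoxic reference compound wells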
APP 5UTR inh: inhibitors of APP translation via 5'UTR reporter, primary screen, APP 5'UTR luciferase, SH-SY5Y cells. SH-SY5Y APP 5'UTR-luciferase reporter, luminescence. inhibition, % at 2 µM. hit rate 0.82% among 190,000. AID 1285, 2008;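 active means inhibition above a set limit, derived from the sample mean plus 3 SD, cut at about 45% in these data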
Ba/F3 V617F tox: reduced viability of JAK2V617F-dependent Ba/F3 cells, primary screen, JAK2V617F inhibitor project, cell-based, Ba/F3 EpoR-JAK2V617F, luminescence; AID 1446, 2008; ATP luminescence; inhibition, % at 5.6 µM; hit rate 1.1% among 220,000;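 active means inhibition above the campaign mean plus 3 SD over all tested compounds, cut at about 24% in these data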;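 further: cytokine-independent growth of Ba/F3 cells driven by EpoR plus mutant JAK2; 0% = DMSO-treated cells and 100% = JAK inhibitor I control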
BaF3 tox: parental Ba/F3 cell viability inhibition, counter-screen for JAK2V617F inhibitor project, murine pro-B, CellTiter-Glo luminescence | CellTiter-Glo ATP luminescence | inhibition, % at 5.6 µM | hit rate 1.1% among 220,000 | AID 1486, 2009;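 active means inhibition above a per-campaign cutoff, the mean inhibition of all tested compounds plus 3 SD, cut at about 27% in these data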;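 further: 0% = DMSO wells and 100% = JAK Inhibitor I control wells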
KLF5 inh: KLF5 expression inhibitors, primary screen, DLD-1 cells, luminescence | DLD-1 KLF5 promoter-luciferase reporter | hit rate 0.23% among 290,000 | inhibition, % at 5 µM;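 active means inhibition above a per-plate limit of that plate's mean compound inhibition plus 3 SD, cut at about 60% in these data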;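 further: 0% = DMSO wells and 100% = LY294002 at 200 µM; higher means less KLF5 promoter-driven luciferase light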
IEC-6 tox confirm: cytotoxic compounds in IEC-6 epithelial cells, confirmation, cytotoxicity control, cell-based, luminescence; shares compounds with IEC-6 tox; IEC-6 rat intestinal epithelial viability; inhibition, % at 5 µM; hit rate 63% among 1,900; AID 1907, 2009;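 further: 0% = vehicle and 100% = reference cytotoxic drug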
An asterisk follows results filed as active; · = no result shown. Unless noted, no stated cut-off is given here; in the data, active means inhibition above about 22%; inactive means the rest.

SMILES	IEC-6 tox	APP 5UTR inh	Ba/F3 V617F tox	BaF3 tox	KLF5 inh	IEC-6 tox confirm
CC(C)COc1ccc(S(=O)(=O)n2cc(F)c(=O)[nH]c2=O)cc1	85.4*	-4.8	61.0*	62.9*	-13.5	-1.1
COc1ccccc1C(=O)Nc1ccc2c(c1)nc(CCNC(=O)c1ccccc1)n2C	60.1*	·	85.1*	76.4*	44.6	42.5*
COc1ccc(-n2c(C)cc(/C=N/Nc3nnc(C)n3N)c2C)cc1	100.2*	-4.2	15.9	5.1	10.9	-4.2
O=C(Nc1ccc(Cl)cn1)c1cccc2ccccc12	43.8*	·	·	·	-3.1	24.8*
CC(C)c1ccc(NC(=O)Nc2cnccn2)cc1	42.0*	·	·	·	-81.8	15.3
COc1cccc(C(=O)Nc2sc3c(c2C(=O)O)CCCC3)c1	-4.0	·	·	·	54.8	·
C=C(C)COc1ccc(-c2[nH]ncc2-c2ccc(OC)c(OC)c2)c(O)c1	62.3*	91.1*	81.1*	65.8*	51.4	56.9*
CC(=O)c1c(C)[nH]c(C(=O)NC2CCSc3ccccc32)c1C (stereo unspecified)	5.8	·	·	·	-10.6	·
CCOC(=O)N1CCc2c(sc3c2c(=O)n(-c2ccc(CC)cc2)c(=O)n3CC(=O)NCC2CCCO2)C1 (stereo unspecified)	25.9*	·	·	·	-1.9	7.5
COP(=O)(OC)C(Nc1ccc(C)cc1)c1ccc([N+](=O)[O-])cc1 (stereo unspecified)	1.6	-19.8	4.6	8.0	-93.9	·
COC(=O)Nc1ccc(S(=O)(=O)N2c3ccccc3CCC2C)cc1 (stereo unspecified)	47.7*	60.6*	56.5*	40.9*	31.1	52.6*
CCNC(=O)N1c2ccc(OCC)cc2C(C)=CC1(C)C	1.4	2.3	-0.4	3.4	3.5	·
CC(=O)Nc1ccc(S(=O)(=O)N2CCCc3ccccc32)cc1	40.1*	-10.6	22.4	19.6	3.6	42.4*
COc1cccc(C(=O)N2N=C(c3ccccn3)CC2(O)C(F)(F)F)c1 (stereo unspecified)	24.5*	·	-0.9	-0.8	-15.6	11.5
CC1(C)[C@H]2CC[C@]1(C)[C@@H](OC(=O)C[N+]1(C)CCOCC1)C2	-3.9	·	-6.1	-0.9	1.8	·
O=C(OCC(=O)N1CCCC1=O)c1cccc([N+](=O)[O-])c1	-1.8	·	·	·	-7.2	·
c1ccc(-c2cccc(-c3ccccn3)n2)nc1	81.3*	85.7*	94.5*	84.6*	53.0	82.7*
O=C(NCC1OCCc2ccccc21)c1ccc(NC(=O)c2ccc(Cl)cc2)cc1 (stereo unspecified)	-1.5	2.7	-1.1	6.2	-4.5	·
O=C(Nc1ccc2oc(-c3ccncc3)nc2c1)c1ccc([N+](=O)[O-])o1	94.9*	·	·	·	-17.2	17.0
c1ccc2c(c1)NCC1CCCN21 (stereo unspecified)	2.8	·	·	·	-8.0	·
C#CC[N+]1(CC#Cc2ccccc2)CCOCC1	-1.7	7.9	2.7	12.2	-13.8	·
Cc1c(C(=O)OC2CCCC2)[nH]c2c1C(=O)CC(c1ccco1)C2 (stereo unspecified)	87.6*	93.9*	77.3*	80.7*	55.9	56.9*
Cc1ccc(-c2nc(C)sc2CC(=O)NCc2ccco2)cc1	-6.4	3.8	-4.4	1.7	-40.3	·
COc1cc(OC)cc(C(=O)N/N=C(\C)CC(=O)Nc2ccccn2)c1	73.6*	·	·	·	28.9	6.2
c1ccc(-c2noc(-c3cccnc3)n2)nc1	6.9	-75.0	2.9	8.6	-111.8	·
SMILES	IEC-6 tox	APP 5UTR inh	Ba/F3 V617F tox	BaF3 tox	KLF5 inh	IEC-6 tox confirm
Cc1ccc(-c2nc3ncccc3o2)cc1NC(=O)c1ccc([N+](=O)[O-])o1	98.0*	·	·	·	-6.9	20.3
Cc1ccc(OCC(=O)NCCNC(=O)c2cccnc2)cc1C	3.1	·	·	·	-23.1	·
CC(=O)Nc1ccc(NC(=O)C(C)OC(=O)CCCOc2ccc(Cl)c(C)c2)cc1 (stereo unspecified)	10.6	·	·	·	-4.8	·
O=C(CNC(=O)c1cccs1)N=Nc1c(O)[nH]c2ccc([N+](=O)[O-])cc12	-7.5	·	·	·	-4.3	·
COc1cc(CCC(=O)Nc2ncc(C)s2)cc(OC)c1OC	2.1	·	·	·	-5.1	·
COc1cccc(NC(=O)CCC2CCN(C(=O)c3scnc3C)CC2)c1	-1.0	·	·	·	-33.8	·
O=C(COc1ccccc1-c1ccccc1)NN=C1CCCC1	53.3*	82.4*	2.8	5.5	30.9	-8.4
Cc1cc(C)n2nc(CCCO)nc2n1	6.9	-17.2	5.0	10.0	-16.2	·
O=C(NCc1ccccc1)C(c1cccnc1)N(C(=O)c1csnn1)c1ccccc1 (stereo unspecified)	-2.4	·	·	·	-1.0	·
COC1=C(N)C(=O)c2nc(-c3nc(C(=O)O)c(C)c(-c4ccc(OC)c(OC)c4O)c3N)ccc2C1=O	45.0*	94.6*	86.1*	71.4*	-10.2	101.2*
Clc1ccc2nc(SCc3nnc(-c4ccccc4)o3)[nH]c2c1	3.6	-7.9	-4.3	4.4	6.5	·
Cc1ccc(Nc2nc(-c3ccncc3)cs2)cc1	27.1*	-128.8	-0.1	6.7	-93.3	83.6*
CC(C)c1ccc(O)c(NC(=S)NC(=O)c2cccnc2)c1	34.3*	11.7	2.9	3.7	17.8	-2.8
Cc1nc2c(sc3nc4c(cc32)COC(C)(C)C4)c(=O)n1CC(=O)NCc1ccco1	62.9*	-4.6	76.0*	79.2*	51.6	37.6*
CC(O)CNc1nc2c(c(=O)n(C)c(=O)n2C)n1Cc1cccc(C(F)(F)F)c1 (stereo unspecified)	4.7	-7.3	-1.5	3.9	-12.1	·
COc1cc(C2NC(=O)NC(C)=C2C(=O)OC2CCCCC2)cc(Cl)c1O (stereo unspecified)	2.6	·	·	·	-8.9	·
O=S(=O)(Nc1cccc2cccnc12)c1ccccc1	102.5*	·	·	·	10.4	98.1*
CCCN1CCC(NC(=O)Cc2ccc(C)cc2)CC1	-4.6	·	·	·	-39.0	·
CCCOc1ccc(C(=O)C(c2ccccc2)N2CCOCC2)cc1 (stereo unspecified)	1.6	3.9	-0.6	3.7	-16.9	·
C=CCN(c1ccccc1Cl)S(=O)(=O)c1cccc(C(=O)OCC(=O)N(C)C2CCS(=O)(=O)C2)c1 (stereo unspecified)	4.9	-0.1	6.2	8.6	-16.6	·
CCOc1ccc(-c2nc(CSCC(=O)NC3CC3)c(C)o2)cc1	6.1	·	·	·	28.3	·
COc1ccc(-c2c[n+]3c(n2-c2ccc(C)cc2)CCCCC3)cc1	28.6*	·	93.7*	72.7*	-12.0	21.5
N#C/C(=C/c1ccco1)C(N)=S	-18.9	·	-2.4	5.6	-6.5	·
CC(=O)Nc1ccc(C(=O)OCCC(C)C)cc1	25.2*	-6.2	-0.6	7.4	-51.5	22.6*
Cc1ccc(-c2nc(C(Cl)Cl)c3ccccc3n2)cc1	87.1*	·	7.7	4.0	15.8	99.3*
CC(Nc1ncnc2sccc12)c1ccccc1 (stereo unspecified)	29.0*	·	·	·	-7.9	26.9*

Assay outcomes from PubChem.
